Only some compounds are listed: those with a hit (about 3.5% of all), similar ones and a draw of the others.
NS1 function inh = blocks influenza NS1 protein function | actives 0.4% (n = 270,000) | Potency, µM (titrated, usually from 46.1 µM); calls by dose curve; further: actives are rising curves; nearly all actives have a fitted effect of over 50% in size
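A cell-based growth assay was used: compounds that relieve NS1-induced slow growth of budding yeast raise OD600. Assay medium was yeast nitrogen base with ammonium sulphate and -URA supplement, pH 6.0, with 2% galactose.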
Sm TGR block = S. mansoni TGR enzyme inhibition. purified TGR, DTNB reduction, TNB absorbance 405 nm. actives 3% (n = 360,000). Q962Y6. Potency, µM (highest dose often 114 µM), actives largely listed as inhibitors; further: nearly all actives have a fitted effect of over 60% in size
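First, TGR (20 nM dispensed) and NADPH were mixed with compound. Second, a 15 min room-temperature incubation followed. Third, further NADPH and then DTNB were added to start the reaction. Finally, TNB absorbance was monitored kinetically.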
Tb PYK inh = blocks Trypanosoma brucei pyruvate kinase; Q57TT1; TbPYK enzyme, Kinase-Glo Plus ATP luminescence, 45 min; Potency, µM (top dose mostly 76.8 µM), usual class: inhibitors; actives 0.12% (n = 410,000); further: nearly all actives have a fitted effect of over 50% in size
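Luminescent Kinase-Glo Plus end-point after 45 min room-temperature reaction of T. brucei pyruvate kinase started with 130 uM ADP (final). Buffer TEA 50 mM pH 7.2 with KCl, MgCl2, BSA, Tween-20; titration-based qHTS with fitted concentration-effect curves.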
Giardia FBPA inh-1 = inhibitors of Giardia lamblia fructose-1,6-bisphosphate aldolase. A8B2U2. purified Giardia FBPA. Potency, µM (doses to about 59.6 µM), most hits filed as inhibitors. actives 0.71% (n = 290,000). AID 2451; further: nearly all actives have a fitted effect of over 55% in size
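40 nM FBPA preincubated 10 min at RT with compound (up to 57.5 uM final), then substrate plus GAPDH/TPI/NAD/arsenate coupling and diaphorase/resazurin added. Fluorescence read after 20 min at RT, 525/598 nm.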
LmPK inh = inhibitors of Leishmania mexicana pyruvate kinase | AID 1721 | actives 0.37% (n = 290,000) | Potency, µM (doses to about 57.5 µM), hits mostly inhibitors | purified LmPK, Kinase-Glo ATP luminescence, 1 h
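Screened at intermediate enzyme activity to detect both inhibitors and activators: LmPK at 0.1 nM, with a 0.5 nM enzyme column as activation reference. PEP 0.5 mM, ADP 0.1 mM; ATP detected by luminescence after 1 h.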
RE007 growth inh = less growth of the S. pombe RE007 Vpr strain. Potency, µM (top dose mostly 92.2 µM), most hits filed as inhibitors. actives 0.21% (n = 360,000). S. pombe RE007 Vpr strain, BacTiter-Glo ATP luminescence, 24 h; active means well fitted falling curve with a large enough effect; inconclusive means small, poorly fitted or top-dose-only effect; inactive means no such curve, though single readings can be large or run the other way; further: nearly all actives have a fitted effect of over 50% in size
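Fission yeast RE007 carrying one integrated HIV-1 vpr copy, seeded at OD 0.01 in PMG+AL medium with 23 nL pinned compound. Grown 24 h at 30 degrees; viability read by BacTiter-Glo luminescence after 5 min.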
Giardia growth = blocks growth of Giardia lamblia trophozoites | shares compounds with Giardia FBPA inh-1 | Potency, µM (series often up to 57.5 µM), usual class: inhibitors | Giardia lamblia trophozoite growth inhibition | AID 2785 | actives 5% (n = 1,500);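 further: trophozoites exposed to compound for 48 h at 37 °C; nearly all actives have a fitted effect of over 70% in size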
Mammalian tox = mammalian cytotoxicity of Giardia aldolase inhibitor hits | shares compounds with Giardia FBPA inh-1 | mammalian cell viability counter-screen, qHTS | Potency, µM (doses to about 57.5 µM), hits mostly inhibitors | actives 4% (n = 1,500) | AID 2786;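 further: Chinese hamster ovary cells used as mammalian cytotoxicity surrogate; viability measured as cellular ATP by luminescence; compound exposure lasted 48 h before reading; nearly all actives have a fitted effect of over 60% in size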
Giardia FBPA inh-2 = confirmation of Giardia fructose-bisphosphate aldolase inhibitors; shares compounds with Giardia FBPA inh-1; purified Giardia aldolase enzyme activity, qHTS; Potency, µM (highest dose often 57.5 µM), most hits filed as inhibitors; actives 5% (n = 1,500); AID 2787; further: nearly all actives have a fitted effect of over 45% in size
Rabbit FBPA inh = selectivity test for Giardia aldolase inhibitors: rabbit aldolase. AID 2794. shares compounds with Giardia FBPA inh-1. Rabbit muscle FBPA enzyme inhibition, selectivity counter-screen. Potency, µM (titrated, usually from 57.5 µM), most hits filed as inhibitors. actives 4% (n = 1,500); further: nearly all actives have a fitted effect of over 60% in size
Target sequence (P00883 whole entry, looked up): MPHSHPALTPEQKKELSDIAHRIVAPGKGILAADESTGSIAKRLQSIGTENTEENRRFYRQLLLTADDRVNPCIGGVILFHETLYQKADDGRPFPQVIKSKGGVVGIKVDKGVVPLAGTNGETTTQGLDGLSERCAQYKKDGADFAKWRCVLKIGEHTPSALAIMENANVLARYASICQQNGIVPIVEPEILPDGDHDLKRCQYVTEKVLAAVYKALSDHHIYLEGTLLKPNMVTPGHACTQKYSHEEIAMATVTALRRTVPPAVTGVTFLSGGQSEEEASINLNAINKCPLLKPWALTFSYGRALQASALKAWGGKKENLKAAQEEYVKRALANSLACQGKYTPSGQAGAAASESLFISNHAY
GAPDH counter = GAPDH inhibition flagged for Giardia aldolase hits; actives 6% (n = 1,500); AID 2795; GAPDH coupling enzyme counterscreen, biochemical, qHTS; Potency, µM (top dose mostly 57.5 µM), most hits filed as inhibitors; shares compounds with Giardia FBPA inh-1; further: nearly all actives have a fitted effect of over 55% in size
Hits are given with their value; [ ] = dose if it differs, or a comment. Unless noted, the call rests on the fitted dose curve; in most records, active means well fitted curve in the direction sought with a large enough effect; inconclusive means small, poorly fitted or top-dose-only effect, or another doubt; inactive means no such curve, though single readings can be large; an effect the other way counts as inactive or inconclusive.

`COCC(=O)N1CCC2(CCCN(c3ccccn3)C2)CC1` gave Tb PYK inh inactive and Giardia FBPA inh-1 inactive.
Cc1cccc(CNC(=O)c2ccc(-c3nc(CS(=O)(=O)c4ccccc4)c(C)o3)cc2)c1 was read as Sm TGR block inconclusive and Tb PYK inh inactive.
O=C(O)Cc1sc(Nc2ccc(Cl)cc2)nc1-c1cccs1 was read as Sm TGR block inactive, Tb PYK inh inactive, Giardia FBPA inh-1 18µM, LmPK inh inactive, RE007 growth inh inactive, Giardia growth inactive, Mammalian tox inactive, Giardia FBPA inh-2 inactive, Rabbit FBPA inh inactive and GAPDH counter inactive.
`O=C(Nc1ccccc1N1CCOCC1)C1Cc2ccccc2CN1C(=O)c1ccco1` (stereo not given) gave NS1 function inh inactive, Sm TGR block inconclusive, Tb PYK inh inactive, Giardia FBPA inh-1 inactive, LmPK inh inactive and RE007 growth inh inactive.
Cc1ccc(NC(=S)Nn2cnnc2)c(C)c1 was read as NS1 function inh inactive, Sm TGR block inactive, Giardia FBPA inh-1 13µM, LmPK inh inactive, Giardia growth inactive, Mammalian tox inactive, Giardia FBPA inh-2 inactive, Rabbit FBPA inh inactive and GAPDH counter inactive.
For Cc1ccccc1NC(=O)Cn1c(=O)n(CCCC(=O)NCc2ccc3c(c2)OCO3)c(=O)c2ccccc21 the results were Sm TGR block inactive and Tb PYK inh inactive.
`Cc1ccccc1-c1noc(-c2ccc(N3CCC(C)CC3)c([N+](=O)[O-])c2)n1` gave Sm TGR block inactive and Tb PYK inh inactive.
`CC(C)=CCC/C(C)=C\COc1c2ccoc2cc2oc(=O)ccc12` gave Giardia FBPA inh-1 inactive.
`N#Cc1cc2cc3c(cc2nc1Cl)OCCO3` gave Tb PYK inh inactive and RE007 growth inh inactive.
`CCOc1ccc(N(CC(=O)Nc2ccc(OC)cc2)C2=NC3CS(=O)(=O)CC3S2)cc1` (stereo not given) gave NS1 function inh inactive, Sm TGR block inactive, Tb PYK inh inactive, Giardia FBPA inh-1 13µM, LmPK inh inactive, RE007 growth inh inactive, Giardia growth inactive, Mammalian tox inactive, Giardia FBPA inh-2 inactive, Rabbit FBPA inh inactive and GAPDH counter inactive.
`Nc1ncnc(NNC(=O)CNC(=O)c2c(F)cccc2Cl)c1[N+](=O)[O-]` gave Sm TGR block inactive, Tb PYK inh inactive, Giardia FBPA inh-1 15.8µM, LmPK inh inactive, RE007 growth inh inactive, Giardia growth inactive, Mammalian tox inactive, Giardia FBPA inh-2 inactive, Rabbit FBPA inh inactive and GAPDH counter inactive.
`COc1cc2c(cc1NC(=S)NC(=O)/C=C/c1ccco1)oc1ccccc12` gave NS1 function inh inactive, Sm TGR block inactive, Tb PYK inh inactive, Giardia FBPA inh-1 inactive, LmPK inh inactive and RE007 growth inh inactive.
Screening COc1ccc(N=NC2C(=O)N(c3ccccc3)N=C2C)cc1 (stereo not given) returned NS1 function inh inactive, Sm TGR block inactive, Tb PYK inh inactive, Giardia FBPA inh-1 28µM, LmPK inh inactive, RE007 growth inh inactive, Giardia growth inactive, Mammalian tox inactive, Giardia FBPA inh-2 inactive, Rabbit FBPA inh inactive and GAPDH counter inactive.
